Our source for the inhibition values is PubChem BioAssay AID1986 (Sanford-Burnham Center for Chemical Genomics, 2009).

A word on the inhibition: it is the drop in the measured response relative to a control, in per cent.

This experiment in a line: cell-free HIV fusion peptide-binding blockers – biochemical, uHTS, fluorescence dequenching, primary screen (AID 1986). Particulars: 30 min, stronger effect = higher value.
Where [1] appears, read: measured here: repeat confirmation average inhibition, at 18.6 µM.

Several values for one entry are separate records, joined by “and”; a condition that tells them apart may be missing. Equal entries are not always repeated. In all, about 290,000 compounds went through this assay and about 890 (0.31%) were called active. No stated cut-off is given here; in the data, active means inhibition mostly above about 52% (no sharp cut-off); inactive means mostly below about 76%. Many of the other results were omitted from the sample, so actives are more common in it than they were.

Consider `O=C1NC(=O)N(c2ccc3c(c2)OCO3)C(=O)/C1=C\c1ccc(N2CCCCC2)o1`, for which the inhibition (at 20 µM) is 112% (active) and the inhibition under setting [1] is 70.4%.

On to `O=C1NC(=O)N(c2ccc3c(c2)OCO3)C(=O)/C1=C\c1ccc(-c2ccccc2C(=O)O)o1`, for which the inhibition (at 20 µM) is 22.4% (inactive).

Take `O=C1NC(=O)N(c2ccc3c(c2)OCO3)C(=O)/C1=C/c1ccc(N2CCCC2)o1`: the inhibition reads like this: (at 20 µM) 111% (active); under setting [1], 89.9%.

`CCOc1ccc(N2C(=O)NC(=O)/C(=C\c3ccc(N4CCCCC4)o3)C2=O)cc1`: the inhibition (at 20 µM) is 152% (inactive).

On to `O=C1NC(=O)N(c2ccc3c(c2)OCO3)C(=O)/C1=C/c1ccc(N2CCCCC2)o1`, for which the inhibition (at 20 µM) is 0.8% (inactive).

Take `O=C1NC(=O)N(c2ccc3c(c2)OCO3)C(=O)/C1=C/c1cccs1`: the inhibition (at 20 µM) is 12.1% (inactive).

As to `CC(C)Cc1nnc(NC(=O)CCC(=O)N2CCC3(CC2)OCCO3)s1`, for the setting “at 20 µM”, the inhibition was -0.2% (inactive).

For the compound `FC(F)(F)c1ccccc1NC1=NCCCS1`, the inhibition (at 20 µM) was -1% (inactive).

Take `O=C1NC(=O)N(c2cccc(Cl)c2)C(=O)/C1=C\c1ccc(Sc2nc3ccccc3[nH]2)o1`: the inhibition (at 20 µM) is 78.9% (active).

In the case of `O=C1NC(=O)N(c2ccc(Cl)cc2)C(=O)/C1=C\c1ccc(Sc2nc3ccccc3[nH]2)o1`, the inhibition is 60.1% (inactive) (at 20 µM) and 26% under setting [1].

On to `O=C1NC(=O)N(c2ccccc2F)C(=O)/C1=C/c1ccc(Sc2nc3ccccc3[nH]2)o1`, for which the inhibition (at 20 µM) was 39% (inactive).

Regarding `CC1CC2(O)c3no[n+]([O-])c3CCC2N1O` (centres undefined), the inhibition (at 20 µM) is 1.4% (inactive).

Turning to `Cc1nc2ccc(Cl)cc2c(=O)n1-c1ccc([N+](=O)[O-])cc1`, the inhibition (at 20 µM) is -1.1% (inactive).

Turning to `CCN(CC)c1ccc(/C=N/c2sc3c(c2C#N)C2CCN3CC2)c(O)c1`, the inhibition is, setting by setting: (at 20 µM) 120% (active); under setting [1], 193%.

With `N#Cc1c(/N=C/c2ccc(O)cc2O)sc2c1C1CCN2CC1`, the inhibition (at 20 µM) is 3% (inactive).

Consider `CC(=O)c1c(C)n(Cc2ccccc2Cl)c2ccc(O)cc12`, for which the inhibition (at 20 µM) was -2.4% (inactive).

As for `Fc1ccc(Cn2nnnc2C(c2ccc(F)cc2)N2CC=C(c3ccc(F)cc3)CC2)cc1` (centres undefined), under “at 20 µM”, the inhibition was -1.1% (inactive).

Turning to `CCOc1ccc(-n2c(O)c(/C=C3\C=Nc4ccccc43)c(=O)[nH]c2=O)cc1`, the inhibition (at 20 µM) is 166% (inactive).

`O=c1[nH]c(=O)n(-c2ccccc2F)c(O)c1/C=C1\C=Nc2ccccc21`: the inhibition (at 20 µM) was 20.7% (inactive).

`O=c1[nH]c(=O)n(CC2CCCO2)c(O)c1/C=C1\C=Nc2ccccc21` (centres undefined): the inhibition (at 20 µM) was 5.1% (inactive) and 14.6% (inactive).

Take `O=c1[nH]c(=O)n(Cc2ccccc2)c(O)c1/C=C1\C=Nc2ccccc21`: the inhibition runs as follows: (at 20 µM) 102% (active); under setting [1], 66.2%.

On to `C=CCn1c(O)c(/C=C2\C=Nc3ccccc32)c(=O)[nH]c1=O`, for which the inhibition (at 20 µM) is 12.9% (inactive).

Regarding `CCCCn1c(O)c(/C=C2\C=Nc3ccccc32)c(=O)[nH]c1=O`, under “at 20 µM”, the inhibition was 78.2% (active).

For the compound `CCOP(=O)(OCC)/C(C#N)=C/c1ccoc1`, the inhibition (at 20 µM) is 13.5% (inactive).

Regarding `CC(=O)c1ccccc1NC(=O)C1C2CCC(O2)C1C(=O)O` (centres undefined), where the note is “at 20 µM”, the inhibition is 0% (inactive).

With `O=C1Nc2ccc(Br)cc2C(c2ccc(Cl)cc2)=NC1O` (centres undefined), the inhibition (at 20 µM) was -1.3% (inactive).

Turning to `CN1CCC(C)(O)C2CCCCC21` (centres undefined), the inhibition (at 20 µM) was -1.3% (inactive).

Regarding `Cc1cc(NC(=O)C(Cl)(Cl)Cl)no1`, the inhibition (at 20 µM) was 1% (inactive).

As to `CCOC(=O)C1C(=O)N(C)C2(C)CC1c1ccccc1O2` (centres undefined), the inhibition (at 20 µM) was 1.4% (inactive).

`O=C1NC(=O)C(=Cc2ccc(N3CCOCC3)o2)C(=O)N1`: under “at 20 µM”, the inhibition is 127% (inactive).

With `CN1C(=O)/C(=C\c2ccc(N3CCCCC3)o2)C(=O)NC1=S`, the inhibition (at 20 µM) is 151% (inactive).

On to `Cc1ccccc1N1C(=O)/C(=C/c2ccco2)C(=O)NC1=S`, for which, for the setting “at 20 µM”, the inhibition was 76.1% (active).

Turning to `CCN(CC)c1ccc(C=C2C(=O)N(C)C(=S)N(C)C2=O)o1`, the inhibition by setting is: (at 20 µM) 91% (active); under setting [1], 50.9%.

As to `CN1C(=O)/C(=C\c2ccc(N3CCCCCC3)cc2)C(=O)NC1=S`, where the note is “at 20 µM”, the inhibition was 1.7% (inactive).

As for `Cc1ccccc1N1C(=O)NC(=O)/C(=C/c2ccc(N3CCOCC3)o2)C1=O`, the inhibition is 124% (active) (at 20 µM) and 80.2% under setting [1].

Take `CCN(CC)c1ccc(/C=C2\C(=O)NC(=S)N(C)C2=O)o1`: the inhibition (at 20 µM) was 149% (inactive).

Take `CCOc1cccc(N2C(=O)/C(=C/c3ccco3)C(=O)NC2=S)c1`: under “at 20 µM”, the inhibition is 15.4% (inactive).

On to `CN1C(=O)/C(=C/c2ccc(N3CCCCCC3)o2)C(=O)NC1=S`, for which the inhibition is, setting by setting: (at 20 µM) 103% (active); under setting [1], 52.7%.

For the compound `Cc1ccccc1N1C(=O)NC(=O)/C(=C\c2cc(Br)c(N3CCOCC3)o2)C1=O`, the inhibition (at 20 µM) is 147% (inactive).

As for `CN1C(=O)C(=Cc2ccc(Sc3ccccc3)o2)C(=O)N(C)C1=O`, under “at 20 µM”, the inhibition is 15.9% (inactive).

Take `O=C1NC(=S)N(c2ccccc2)C(=O)/C1=C/c1ccco1`: the inhibition (at 20 µM) is 29.6% (inactive).

As to `CN1CCN(c2ccc(Cl)cc2N)CC1`, the inhibition (at 20 µM) was 0.1% (inactive).

With `CCC(=O)N1CC(=O)Nc2ccc(Cl)cc2C1c1ccc(F)cc1` (centres undefined), under “at 20 µM”, the inhibition was -1.6% (inactive).

As for `Cc1cccc(OCC(=O)N2CCN(Cc3ccc([N+](=O)[O-])cc3)CC2)c1`, the inhibition (at 20 µM) is -1.3% (inactive).

For the compound `COc1cc(OC)c(C=O)c(OC(=O)N(C)C)c1`, the inhibition (at 20 µM) is 0.7% (inactive).

For the compound `CCCC[N+]12CCC(CC1)C(=C(c1ccccc1)c1ccccc1)C2`, where the note is “at 20 µM”, the inhibition was 1.1% (inactive).

On to `C[C@]12CCC3C(CCC4=C/C(=N/OCC(=O)NC(CCC(=O)O)C(=O)O)CC[C@@]43C)C1CCC2O` (some centres undefined), for which the inhibition (at 20 µM) is 3.9% (inactive).

`NCCCC(=O)OC1N=C(c2ccccc2Cl)c2cc(Br)ccc2NC1=O` (centres undefined): where the note is “at 20 µM”, the inhibition is -0.8% (inactive).

Regarding `Clc1cccc(N2CCNCC2)n1`, the inhibition (at 20 µM) was 0.9% (inactive).

As to `CC(=NCC1CCCO1)c1c(O)n(C)c(=O)n(C)c1=O` (centres undefined), the inhibition (at 20 µM) is -2.1% (inactive).

For the compound `CCN1C(=O)C(=Cc2ccc(N3CCOCC3)o2)C(=O)N(CC)C1=S`, the inhibition (at 20 µM) was 136% (inactive).

As for `CN1C(=O)C(=Cc2ccc(N3CCOCC3)o2)C(=O)N(C)C1=O`, the inhibition by setting is: (at 20 µM) 69.4% (active); under setting [1], 81.3%.

As for `CN1C(=O)C(=Cc2ccc(N3CCOCC3)o2)C(=O)N(C)C1=S`, under “at 20 µM”, the inhibition is 144% (inactive).

Take `CN1C(=O)C(=Cc2ccc(N3CCCCC3)o2)C(=O)N(C)C1=S`: the inhibition was 103% (active) (at 20 µM) and 52.4% under setting [1].

As for `Cc1cccc(N2C(=O)/C(=C/c3ccc(N4CCN(C)CC4)o3)C(=O)NC2=S)c1C`, where the note is “at 20 µM”, the inhibition was 13.2% (inactive).

Regarding `CN1C(=O)C(=Cc2ccc(N3CCCCCC3)o2)C(=O)N(C)C1=S`, the inhibition (at 20 µM) is 149% (inactive).

On to `CN1CCN(c2ccc(/C=C3\C(=O)NC(=S)N(c4cccc(Br)c4)C3=O)o2)CC1`, for which the inhibition (at 20 µM) was 53.7% (active).

For `Cc1cc(C)cc(N2C(=O)/C(=C\c3ccc(N4CCN(C)CC4)o3)C(=O)NC2=S)c1`, where the note is “at 20 µM”, the inhibition was 149% (inactive).

As to `Cc1cc(N2CCCCC2)ccc1C=C1C(=O)N(C)C(=S)N(C)C1=O`, the inhibition (at 20 µM) was 17.8% (inactive).
